Screening data: PubChem BioAssay, National Center for Advancing Translational Sciences (NCATS)
This is a sample that favours compounds with a hit; in the whole collection about 19% have one here.
IL-1B inflam inh: qHTS for Inhibitors of Inflammasome Signaling: IL-1-beta AlphaLISA Primary Screen; THP-1 LPS/ATP IL-1B secretion, AlphaLISA, 16 h; active compounds read low; activity change, % at 57.5 µM; hit rate 4.7% among 360,000; in the data active means activity change below about -50%; inconclusive means mostly about -30% to -49%
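THP-1 cells pretreated 1 hr with compounds (up to 57.5 uM final), then stimulated with LPS (250 ng/mL final) plus ATP (1.25 mM final); secreted IL-1B measured by AlphaLISA after 16 hr, decreased signal indicating inhibition.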
DT40 TDP1 no CPT: qHTS for Inhibitors of human tyrosyl-DNA phosphodiesterase 1 (TDP1): qHTS in cells in absence of CPT; DT40 Tdp1-/- hTDP1 cells, no CPT, ATP luminescence, 48 h; Potency, µM (highest dose often 46.2 µM), without a hit: at the highest dose activity change, negative = growth inhibition, actives largely listed as inhibitors; hit rate 15% among 420,000; AID 686978, 2013; further: potency means the concentration at half of the fitted maximal effect; nearly all actives have a fitted effect of over 55% in size
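Camptothecin absent (DMSO only). Human TDP1-complemented DT40 knockout cells, 400 cells/well, 37 °C for minimum 48 hr; ATP measured via CellTiter-Glo, 30 min dark incubation, luminescence.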
ELG1 repair inh: qHTS screen for small molecules that inhibit ELG1-dependent DNA repair in human embryonic kidney (HEK293T) cells expressing luciferase-tagged ELG1. hit rate 2.3% among 330,000. HEK293T ELG1-luciferase reporter, luminescence, 16 h; DNA damage induced by 5-fluorouridine. Potency, µM (top dose mostly 46.1 µM), for the others: at the highest dose activity change, negative = inhibition, hits mostly inhibitors; further: potency means the concentration at half of the fitted maximal effect; nearly all actives have a fitted effect of over 55% in size
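Reporter activity after DNA damage by 5-fluorouridine is monitored. Compound-treated cells incubate 16 hr at 37 °C, then ONE-Glo is added for 30 min before luminescence reading.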
DT40 TDP1 CPT: qHTS for Inhibitors of human tyrosyl-DNA phosphodiesterase 1 (TDP1): qHTS in cells in presence of CPT; chicken DT40 Tdp1-/-;hTDP1 cells + 20 nM CPT, ATP luminescence, 48 h; Potency, µM (series often up to 46.2 µM), without a hit: at the top dose activity change, negative = growth inhibition, most hits filed as inhibitors; hit rate 12% among 420,000; further: potency means the concentration at half of the fitted maximal effect; nearly all actives have a fitted effect of over 55% in size
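Chicken DT40 Tdp1-/- cells complemented with human TDP1, 400 cells/well, exposed to compounds plus 20 nM camptothecin for at least 48 h at 37 C; viability read as ATP content by CellTiter-Glo luminescence.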
HT1080 IDH1KD tx: qHTS for induction of synthetic lethality in tumor cells producing 2HG: qHTS for the HT-1080-IDH1KD cell line; HT-1080 IDH1 knockdown viability, ATP luminescence, 48 h; AID 686971, 2013; hit rate 2% among 360,000; Potency, µM (highest dose often 46.1 µM), without a hit: at the highest dose activity, negative = toxicity, usual class: cytotoxic;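 further: potency means the concentration at half of the fitted maximal effect; 0% = DMSO wells and -100% = cell-free medium wells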
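Knockdown cells (IDH1KD HT-1080) received compounds 2 h after plating at 750 cells/well and were kept 48 h at 37 °C in 5% FBS RPMI. A CellTiter-Glo luminescence read gave % activity for curve fitting.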
HT1080-NT tox: qHTS for induction of synthetic lethality in tumor cells producing 2HG: qHTS for the HT-1080-NT fibrosarcoma cell line; HT-1080-NT fibrosarcoma viability, CellTiter-Glo ATP luminescence, 48 h; AID 686970, 2013; Potency, µM (series often up to 46.1 µM), without a hit: at the highest dose activity, negative = less viability, hits mostly cytotoxic; hit rate 1.6% among 360,000;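 further: NT is the 2HG producing partner of a matched IDH1 knockdown line; potency means the concentration at half of the fitted maximal effect; 0% = DMSO-treated cells and -100% = media-only wells without cells; nearly all actives have a fitted effect of over 55% in size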
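Compounds were tested in concentration-response format on HT-1080-NT cells for 48 hours at 37 degrees C. Cell viability came from CellTiter-Glo luminescence; curves were classified by r2, response magnitude and activity.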
An asterisk follows results filed as active; ? = inconclusive; . = no result shown; [ ] = another dose, or the depositor's remark. Unless noted, the call rests on the fitted dose curve; in most records, active means well fitted curve in the direction sought with a large enough effect; inconclusive means small, poorly fitted or top-dose-only effect, or another doubt; inactive means no such curve, though single readings can be large; an effect the other way counts as inactive or inconclusive. Unless noted, on the % scale 0 is the no-effect control and ±100 the full control effect.

SMILES	IL-1B inflam inh	DT40 TDP1 no CPT	ELG1 repair inh	DT40 TDP1 CPT	HT1080 IDH1KD tx	HT1080-NT tox
CC(C)C(N)c1csc(NC(=O)Nc2ccccc2C(C)(C)C)n1 (stereo not given)	-60*	?	.	18µM*	?	?
CCOC(=O)c1cccc(NC(=O)CCSCCc2ccccn2)c1	.	-6%	.	7%	.	.
Cc1ccc2oc(C(=O)N(Cc3ccccc3F)C3CCS(=O)(=O)C3)c(C)c2c1 (stereo not given)	.	23µM*	.	?	.	.
Cc1ccsc1CCN1C(=O)N(c2ccccc2)C(=O)C1CC(=O)Nc1ccc(F)cc1 (stereo not given)	.	15µM*	.	?	.	.
COC(=O)[C@]1(C)N[C@H](c2ccc(SC3CCCCC3)c(OC)c2)[C@@H]2C(=O)N(C)C(=O)[C@@H]21	2	12µM*	4%	?	-1%	6%
O=C(N/N=C/c1ccccn1)c1ccc(NC(=O)c2cccc([N+](=O)[O-])c2)cc1	4	?	16µM*	-17%	-16%	-14%
CCCCCCSc1nsc(NC(=O)CC(C)C)n1	7	?	?	-17%	15µM*	?
NC(=O)CN1C(=O)C(O)(CC(=O)/C=C\C=C\c2ccccc2)c2ccccc21 (stereo not given)	-86*	?	3%	?	-1%	2%
CC(=O)CSc1nnc(-c2ccc3c(c2)OCO3)o1	-3	-17%	?	-11%	-8%	-6%
NC(=O)c1ccc(NC(=O)CSc2cn(CC(=O)N3CCOCC3)c3ccccc23)cc1	1	-13%	14%	-2%	11%	5%
CCc1ccc(OCC(=O)N2CCN(c3ccccn3)CC2)c(Br)c1	-5	?	-17%	13µM*	-4%	0%
CCOC(=O)c1c(S(=O)(=O)N2CCC(C(=O)NCc3ccc(F)cc3)CC2)c(C)n(C)c1C	.	-12%	.	-20%	.	.
CCOC(=O)c1c(Oc2ccc(C(C)=O)cc2)nnc(-c2ccccc2)c1-c1ccccc1	.	26µM*	.	21µM*	.	.
O=c1[nH]c(SCc2ccccc2Cl)nc2c1CCC2	10	29µM*	12%	?	2%	-1%
O=C(NCCc1ccccc1)c1cccs1	0	-7%	?	-17%	-4%	2%
O=C(N/N=C/c1cccnc1)c1cc(-c2ccccc2)nc2ccccc12	-6	?	?	?	-23%	?
Cn1c(N)c(C(=O)CSc2nnc(-c3c[nH]c4ccccc34)n2C2CC2)c(=O)[nH]c1=O	24	1%	?	-9%	3%	7%[9.24 µM]
O=C(N/N=C/c1ccc(F)cc1)c1cc(-c2ccco2)nc2ccccc12	28	13µM*	0%	12µM*	16µM*	?
CCc1ccc2oc(C(=O)NCc3ccncc3)c(C)c2c1	-66*	15µM*	?	18µM*	-7%	1%
COc1ccc(Nc2nc(NN)nc(Nc3ccc(OC)cc3)n2)cc1	?	13µM*	?	?	-7%	-20%
